According to the supplement of paper PMC10981050:
Several values for one entry are separate records, joined by “and”; a condition that tells them apart may be missing. Equal entries are not always repeated. Structures can show the parent of a compound that is named as a salt.

Legend:
Experiment in all cases: cell viability relative to vehicle control; higher = less cytotoxic
Conditions in all cases: 10 µM
K562 = test system: K562
Procedure, shortened: (§1)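 Mutant clones made by CRISPR editing and their isogenic wild-type counterparts, from four leukaemia lines, were exposed to a single 10 µM dose of each library compound for 48 h. The supernatant was then removed and CellTiter-Glo luminescence was read. Viability was reported as percent of the on-plate vehicle control.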

MARIMO = test system: MARIMO
Procedure, shortened: as §1

MOLM14 = test system: MOLM14
Procedure, shortened: as §1

OCI-AML2 = test system: OCI-AML2
Procedure, shortened: as §1

SMILES	cell viability (K562; SRSF2 genotype: SRSF2 P95H/wt)	cell viability (K562; SRSF2 genotype: SRSF2 wt/wt)	cell viability (MARIMO; SRSF2 genotype: SRSF2 P95H/wt)	cell viability (MARIMO; SRSF2 genotype: SRSF2 wt/wt)	cell viability (MOLM14; SRSF2 genotype: SRSF2 P95H/wt)	cell viability (MOLM14; SRSF2 genotype: SRSF2 wt/wt)	cell viability (OCI-AML2; SRSF2 genotype: P95H/wt)	cell viability (OCI-AML2; SRSF2 genotype: wt/wt)
CC[C@H](C)[C@@H]([C@@H](CC(=O)N1CCC[C@H]1[C@H](OC)[C@@H](C)C(=O)N[C@H](C)[C@@H](O)c1ccccc1)OC)N(C)C(=O)[C@@H](NC(=O)[C@@H](NC)C(C)C)C(C)C [Monomethyl auristatin E (MMAE)]	11.7% and 32%	30.1%	7.27%	8.86%	0.32%	0.5%	0.78%	2.69%
O=P1(NCCCl)OCCCN1CCCl (stereo not drawn) [Ifosfamide]	98.8% and 105%	104%	105%	100%	104%	101%	111%	98%
Nc1nc(N)nc(N)n1 [Melamine]	93% and 95.7%	90%	94.3%	99%	90.1%	94.4%	95.2%	97.8%
N#CC(C#N)=Cc1ccc(O)c(O)c1 [AG 18 (Tyrphostin 23)]	86.3% and 84.4%	80.7%	78.4%	79.8%	81.5%	86.5%	78.8%	82%
CC1=C[C@H]2Cc3[nH]c(=O)ccc3[C@]3(C1)NCCC[C@H]23 [Huperzine B]	110% and 97%	113%	109%	103%	113%	108%	105%	94.8%
CNCC(O)c1ccc(O)cc1 (stereo not drawn) [Synephrine (Oxedrine)]	106% and 102%	94.5%	103%	98.5%	97.4%	101%	98.4%	106%
CNCC(O)c1ccc(O)cc1 (stereo not drawn) [Synephrine HCl]	102% and 114%	108%	110%	99.8%	104%	111%	108%	101%
O=C(CBr)c1ccc(O)cc1 [PTP Inhibitor I]	106% and 101%	107%	103%	104%	97.2%	108%	104%	103%
CC(=O)O[C@H]1C(=O)[C@@]2(C)[C@H]([C@H](OC(=O)c3ccccc3)[C@]3(O)C[C@H](O)C(C)=C1C3(C)C)[C@]1(OC(C)=O)CO[C@@H]1C[C@@H]2O	93.5% and 95%	102%	100%	96.6%	104%	102%	104%	97.3%
CN1C2CC(OC(=O)C(CO)c3ccccc3)CC1C(O)C2 (stereo not drawn) [Raceanisodamine]	107% and 103%	107%	99%	111%	100%	107%	99.6%	104%
C/C(O)=C(\C#N)C(=O)Nc1cc(Br)ccc1Br	88.8% and 87.1%	89.1%	88.4%	96.5%	78.9%	93.7%	86.1%	87.7%
COc1cc2c(cc1O)C[C@H]1c3c(cc(O)c(OC)c3-2)CCN1C [Boldine]	99.6% and 100%	99%	94.1%	88.6%	96.5%	101%	95.3%	91%
CC[C@H]1CN2CC[C@]3(C(=O)Nc4ccccc43)[C@@H]2C[C@@H]1/C(=C\OC)C(=O)OC [Rhynchophylline]	93.2% and 97.5%	89.5%	80.4%	77.7%	88.9%	88.3%	86.7%	88.5%
C[C@@H]1O[C@@H](O[C@H]2C[C@@H](O)[C@]3(CO)[C@H]4[C@H](O)C[C@]5(C)[C@@H](C6=CC(=O)OC6)CC[C@]5(O)[C@@H]4CC[C@]3(O)C2)[C@H](O)[C@H](O)[C@H]1O [Ouabain]	10.4% and 12.3%	12.4%	10.7%	4.01%	3.34%	0.78%	0.73%	2.79%
COC1=C[C@]23CCCN2CCc2cc4c(cc2[C@@H]3[C@@H]1O)OCO4 [Cephalotaxine]	91.4% and 93.8%	93.5%	91%	93.2%	96.1%	96.5%	90.8%	91.4%
CC(C)(C)c1cc(C=C(C#N)C#N)cc(Br)c1O	84.3% and 86.2%	78%	94.2%	99.3%	93.5%	100%	80.5%	89.6%
O=C(O)c1nn(Cc2ccc(Cl)cc2Cl)c2ccccc12 [Lonidamine]	97% and 107%	101%	107%	97.7%	98.1%	95.6%	99.5%	92.2%
O=c1[nH]c2ccccc2n1C1CCN(Cc2ccc(-c3[nH]c4cc5ncnc5cc4nc3-c3ccccc3)cc2)CC1	56.9% and 65.9%	61.7%	66.5%	76.2%	53.6%	43.6%	48.8%	47.9%
CN(C)[C@@H]1C(=O)C(C(N)=O)=C(O)[C@@]2(O)C(=O)C3=C(O)c4c(O)cccc4[C@@](C)(O)[C@H]3[C@H](O)[C@@H]12 [Oxytetracycline dihydrate]	98.3% and 102%	101%	104%	100%	97.6%	103%	103%	92.6%
CC(=O)OC12COC1CC(O)C1(C)C(=O)C(O)C3=C(C)C(O)CC(O)(C(OC(=O)c4ccccc4)C21)C3(C)C (stereo not drawn) [10-DAB (10-Deacetylbaccatin)]	103% and 110%	103%	109%	108%	111%	105%	105%	98.3%
CC(C)OC(=O)[C@H](C)N[P@](=O)(CO[C@H](C)Cn1cnc2c(N)ncnc21)Oc1ccccc1 [Tenofovir Alafenamide (GS-7340)]	100% and 106%	97.3%	93.8%	91.2%	87%	90.6%	31.5%	53.6%
